Laboratory results: PubChem BioAssay AID1159580 (chemical genetic matrix, 2015)
Hit rate of the full screen: of about 5,500 compounds, about 2,000 (36%) were called active. About 18% were inconclusive and are not listed. No stated cut-off is given here; in the data, active means normalized growth mostly below about 0.91 (no sharp cut-off); inconclusive means no clear call, values can overlap the other calls; inactive means mostly above about 0.92. The list shows a part of the results.

Experiment: chemical genetic growth profiling, strain panel (AID 1159580);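 further: tested at 20 µM; growth read once vehicle control cultures reached saturation at 30 °C; 1 = growth at the plate median or of vehicle wells; lower values mean less growth of the strain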
Settings: growth OD
[1] = S. cerevisiae deletion strains, locus YAL013W, strain DEP1, hits give low values
[2] = S. cerevisiae deletion strains, locus YBR229C, strain ROT2, hits give low values
[3] = S. cerevisiae deletion strains, locus YDL101C, strain DUN1, hits give low values
[4] = S. cerevisiae deletion strains, locus YEL061C, strain CIN8, hits give low values
[5] = S. cerevisiae deletion strains, locus YGR078C, strain PAC10, hits give low values
[6] = S. cerevisiae deletion strains, locus YHR030C, strain SLT2, hits give low values
[7] = S. cerevisiae deletion strains, locus YHR087W, strain rtc3, hits give low values
[8] = S. cerevisiae deletion strains, locus YJR043C, strain POL32, hits give low values
[9] = S. cerevisiae deletion strains, locus YJR075W, strain HOC1, hits give low values
[10] = S. cerevisiae deletion strains, locus YLR039C, strain RIC1, hits give low values
[11] = S. cerevisiae deletion strains, locus YLR058C, strain SHM2 (second series), hits give low values
[12] = S. cerevisiae deletion strains, locus YLR085C, strain ARP6, hits give low values
[13] = S. cerevisiae deletion strains, locus YLR262C, strain YPT6, hits give low values
[14] = S. cerevisiae deletion strains, locus YML094W, strain GIM5, hits give low values
[15] = S. cerevisiae deletion strains, locus YMR219W, strain ESC1, hits give low values
[16] = S. cerevisiae deletion strains, locus YMR263W, strain SAP30, hits give low values
[17] = S. cerevisiae deletion strains, locus YNL153C, strain GIM3, hits give low values
[18] = S. cerevisiae deletion strains, locus YNL298W, strain CLA4 (second series), hits give low values
[19] = S. cerevisiae deletion strains, locus YNL322C, strain KRE1, hits give low values
[20] = S. cerevisiae deletion strains, locus YNR030W, strain Alg12, hits give low values
[21] = S. cerevisiae deletion strains, locus YPL055C, strain LGE1, hits give low values
[22] = S. cerevisiae deletion strains, locus YPL241C, strain CIN2, hits give low values
[23] = S. cerevisiae deletion strains, locus YPR135W, strain CTF4, hits give low values
[24] = S. cerevisiae strains, strain wild type, hits give low values

Measured: normalized growth

COC(=O)COc1ccc(C(C)=O)cc1
inactive: [1] 1.01 | [2] 0.988 | [3] 0.96 | S. cerevisiae deletion strains, locus YDR150W, strain NUM1, hits give low values 0.977 | [4] 1.01 | [5] 1 | S. cerevisiae deletion strains, locus YGR229C, strain SMI1, hits give low values 0.992 | [6] 1.02 | [7] 1 | [8] 1.01 | [9] 0.984 | [10] 0.974 | [11] 1 | [12] 1.01 | [13] 0.975 | [14] 0.952 | [15] 1.01 | [16] 1 | [17] 1 | [18] 0.977 | [19] 0.991 | [20] 0.98 | S. cerevisiae deletion strains, locus YOL006C, strain TOP1, hits give low values 0.999 | [21] 0.992 | [22] 1.07 | [23] 0.935 | [24] 0.99

O=C(O)CCOc1ccc(Cl)cc1
inactive: [1] 0.956 | [3] 0.901 | S. cerevisiae deletion strains, locus YDL134C, strain PPH21, hits give low values 1 | [4] 0.999 | [6] 1.01 | S. cerevisiae deletion strains, locus YKL190W, strain CNB1, hits give low values 1 | [10] 0.979 | [12] 1 | [13] 0.993 | [14] 1.01 | S. cerevisiae deletion strains, locus YMR307W, strain GAS1, hits give low values 0.895 | [18] 1.03 | [20] 1 | [22] 0.954 | [23] 1.11 | [24] 1.01
active: [2] 0.795 | S. cerevisiae deletion strains, locus YCL061C, strain MRC1, hits give low values 0.825 | [5] 0.753 | [7] 0.729 | S. cerevisiae deletion strains, locus YJL187C, strain SWE1, hits give low values 0.837 | [8] 0.913 | [9] 0.64 | [11] 0.904 | [15] 0.838 | [16] 0.859 | [17] 0.793 | [19] 0.9 | [21] 0.763
